{"source": "ChEMBL document CHEMBL4513216", "about": "“Probing the Open Global Health Chemical Diversity Library for Multistage-Active Starting Points for Next-Generation Antimalarials” (ACS Infect Dis, 2020)", "note": "The whole screen tested about 68,000 compounds, of which about 2,700 (4%) showed an effect of 50% or more. The sample as a whole holds a higher share of strong results than the screen did.", "data": [{"tested_on": "Plasmodium berghei", "experiment": "Screen against P. berghei liver stage (PbLuc), transformed with Luciferase, at 2uM", "type": "functional, HepG2", "details": "tested at 2 uM", "units": {"INHIBITION": "%"}, "values": [{"smiles": "CCCNC(=O)CNc1cc(C#N)ccc1OCC", "INHIBITION": -19.76}, {"smiles": "c1cc(CN2Cc3nccn3CC(Cn3cncn3)C2)ccn1", "note": "(stereo unspecified)", "INHIBITION": -6.68}, {"smiles": "O=C(c1ccc(S(=O)(=O)NCC(F)F)cc1)N1C[C@H]2CNC[C@H]2C1", "INHIBITION": 57.75}, {"smiles": "COc1cc(CN2CCC(COCc3ccccc3)CC2)cc(OC)c1", "INHIBITION": 55.25}, {"smiles": "NC(=O)C(Cc1ccccc1)NS(=O)(=O)Cc1ccccc1F", "note": "(stereo unspecified)", "INHIBITION": 53.13}, {"smiles": "COc1cccc(S(=O)(=O)NC(=O)COc2c(C)cccc2C)c1", "INHIBITION": 60.31}, {"smiles": "O=C(CCSc1ccccc1F)NCc1cccnc1", "INHIBITION": -67.38}, {"smiles": "COCCN1CCc2ccc(=O)n(Cc3csc(C)n3)c2CC1", "INHIBITION": -80.01}, {"smiles": "CCc1nnc(CNC(=O)CCN2CCN(c3cccc(C)c3)CC2)s1", "INHIBITION": -27.19}, {"smiles": "c1csc(C(CNCc2cccc3c2OCO3)N2CCOCC2)c1", "note": "(stereo unspecified)", "INHIBITION": 42.62}, {"smiles": "CNC(=O)CCNC(=O)c1ccccc1N1CCOCC1", "INHIBITION": -23.9}, {"smiles": "CN1[C@H](Cn2cncn2)C[C@@H]2CN(Cc3cccc(C#N)c3)CC[C@@H]21", "INHIBITION": 12.3}, {"smiles": "Cc1noc(C(C)C)c1C(=O)NCCCN1CCCC1", "INHIBITION": -75.02}, {"smiles": "Cc1noc(C2CCCN(C(=O)c3ccc(Br)o3)C2)n1", "note": "(stereo unspecified)", "INHIBITION": 3.9}, {"smiles": "CCC(CO)N(C/C(C)=C/c1ccco1)Cc1ccsc1", "note": "(stereo unspecified)", "INHIBITION": 5.85}, {"smiles": "CCOc1ccc(S(=O)(=O)N(CCOC)Cc2ccncc2)cc1F", "INHIBITION": 60.35}, {"smiles": "CN1C(=O)C2(CCN(CCO)C2)c2ccccc21", "note": "(stereo unspecified)", "INHIBITION": 59.33}, {"smiles": "Cc1nc(C2CCCN(C(=O)c3ccoc3)C2)no1", "note": "(stereo unspecified)", "INHIBITION": -3.64}, {"smiles": "CC(=O)N1CCN(C(=O)CN2CCc3c(ncn3C3CC3)C2)CC1", "INHIBITION": 37.52}, {"smiles": "Cc1nc(CNC(=O)N(C)Cc2cnn(C)c2)cs1", "INHIBITION": 29.19}, {"smiles": "CC(C)(O)CCc1cccc(C(=O)N2CCC[C@H]2C(N)=O)c1", "INHIBITION": 6.26}, {"smiles": "CC1c2ccc(F)cc2CCN1C(=O)c1[nH]c(=O)[nH]c(=O)c1N", "note": "(stereo unspecified)", "INHIBITION": -36.67}, {"smiles": "c1cncc(COCC2CNCc3nccn3C2)c1", "note": "(stereo unspecified)", "INHIBITION": 38.49}, {"smiles": "COc1ccc(F)cc1C(=O)N(C)[C@@H]1CC[C@@H](O)[C@@H]1O", "INHIBITION": 16.87}, {"smiles": "CCS(=O)(=O)N1CCOC2(CCCN(c3ccccn3)C2)C1", "note": "(stereo unspecified)", "INHIBITION": 29.45}, {"smiles": "O=C(NCc1cccnc1N1CCCC(O)C1)c1ccc2[nH]nnc2c1", "note": "(stereo unspecified)", "INHIBITION": 33.13}, {"smiles": "CC(C)(C)CN1Cc2cc3c(cc2NCCC1=O)OCO3", "INHIBITION": -15.54}, {"smiles": "COCCN(CCOC)c1ncccc1I", "INHIBITION": 38.1}, {"smiles": "COc1cc(OCC(=O)NCCc2ccccc2)cc(OC)c1OC", "INHIBITION": 28.85}, {"smiles": "COc1ccc(-c2nnc(CNCCn3cccn3)o2)cc1", "INHIBITION": -16.99}, {"smiles": "NC(=O)CC1CCN(CC(O)c2ccc(Br)cc2)CC1", "note": "(stereo unspecified)", "INHIBITION": -58.06}, {"smiles": "O=C(c1ccc(NC2CC2)nc1)N1CCC(Nc2cccnn2)CC1", "INHIBITION": 22.1}, {"smiles": "Cc1ncc(CNC(C)(C)CO)c2cc(C(=O)c3ccc(Br)cc3)oc12", "INHIBITION": 61.06}, {"smiles": "Cc1nc2c(c(NCC3Cc4ccccc4CN3C)n1)CCNCC2", "note": "(stereo unspecified)", "INHIBITION": 43.44}, {"smiles": "Cc1nc(CCNC(=O)NCC(c2ccco2)N(C)C)cs1", "note": "(stereo unspecified)", "INHIBITION": 34.73}, {"smiles": "Cc1ocnc1C(=O)N(C)[C@@H]1CC[C@@H](n2ccnc2C)[C@@H]1O", "INHIBITION": -12.75}, {"smiles": "CC[C@H]1CN(S(=O)(=O)c2ccc(OC)cc2)CC[C@H]1CC(=O)O", "INHIBITION": 45.73}, {"smiles": "Cc1csc(N2CCN(Cc3nnsc3Cl)CC2C)n1", "note": "(stereo unspecified)", "INHIBITION": -39.79}, {"smiles": "CCc1c(C)nc2cc(-c3nccn3C)nn2c1N1CCCC(CO)C1", "note": "(stereo unspecified)", "INHIBITION": -40.66}, {"smiles": "COc1ccc(F)c(CN2CCC(c3cc(O)nc(C)n3)C2)c1", "note": "(stereo unspecified)", "INHIBITION": 25.87}, {"smiles": "FC(F)(F)CCc1ncnn1-c1ccc2c(c1)OCO2", "INHIBITION": 11.9}, {"smiles": "CC(C)OCCCNC(=O)C1CCC(=O)N(C2CCCC2)C1", "note": "(stereo unspecified)", "INHIBITION": 68.61}, {"smiles": "O=C(Cc1ccon1)N1CCc2cc(Br)sc2C1", "INHIBITION": -10.14}, {"smiles": "CCOC(=O)N1C[C@@H]2CC[C@H]1CN(Cc1ccccc1)C2", "INHIBITION": 18.19}, {"smiles": "Cc1nn(C)c(C)c1CC(=O)N1CCCC(n2ccnc2C)C1", "note": "(stereo unspecified)", "INHIBITION": 45.83}, {"smiles": "COc1ccnc(N2CCC(OCCN3CCCCC3)C2)n1", "note": "(stereo unspecified)", "INHIBITION": -53.64}, {"smiles": "CO[C@@H]1CCN(S(=O)(=O)c2cn(C)cn2)[C@H]1Cc1ccccc1", "INHIBITION": 4.38}, {"smiles": "Cc1nccn1-c1ncccc1NC(=O)CCOCC(C)C", "INHIBITION": 53.54}, {"smiles": "N#Cc1ccc(N2CCCN(CC(=O)N3CCOCC3)CC2)cc1", "INHIBITION": -45.9}, {"smiles": "CCn1cc(Cl)c(C(=O)NCCCO)n1", "INHIBITION": 12.84}, {"smiles": "CS(=O)(=O)Cc1ccc(Cl)c(NCc2noc(C3CC3)n2)c1", "INHIBITION": -22.2}]}]}
